# Key:
# Assay in all cases: PBM binding z-score (relative to random genomic background probes); higher = stronger binding; sequences stand for … in GC…GCGATTGACAGCGTAGAATGAAGG
# [1] = system: FXR:RXRa (NR concentration 270 nM, RXRa partner concentration 90 nM)
# Procedure, shortened: (§1)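 For binding z-scores, the reference was random background probes on custom Agilent 4×180K protein-binding microarrays. These arrays were incubated 1 h with ligand-free nuclear receptor dimers in PBS pH 7.4, 2% milk, 0.02% Triton X-100, 1 mM DTT, 0.2 mg/mL BSA and 0.4 mg/ml salmon testes DNA. Fluorescence was scanned after antibody detection of each partner (one per run) and regression-normalized.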
# [2] = system: LXRa:RXRa (NR concentration 270 nM, RXRa partner concentration 90 nM)
# Procedure, shortened: as §1
# [3] = system: LXRa homodimer (NR concentration 270 nM)
# Procedure, shortened: as §1
# [4] = system: LXRb:RXRa (NR concentration 270 nM, RXRa partner concentration 90 nM)
# Procedure, shortened: as §1
# [5] = system: LXRb homodimer (NR concentration 270 nM)
# Procedure, shortened: as §1
# [6] = system: PPARa:RXRa (NR concentration 270 nM, RXRa partner concentration 90 nM)
# Procedure, shortened: as §1
# [7] = system: PPARg:RXRa (NR concentration 180 nM, RXRa partner concentration 90 nM)
# Procedure, shortened: as §1
# [8] = system: PPARg:RXRa 270nM:90nM, anti-RXR (NR concentration 270 nM, RXRa partner concentration 90 nM)
# Procedure, shortened: as §1
# [9] = system: PPARg:RXRa 30nM:10nM, anti-RXR (NR concentration 30 nM, RXRa partner concentration 10 nM)
# Procedure, shortened: as §1
# [10] = system: PPARg:RXRa 90nM:30nM, anti-RXR (NR concentration 90 nM, RXRa partner concentration 30 nM)
# Procedure, shortened: as §1
# [11] = system: PPARg:RXRa DBDmut IVT, anti-RXR (DBD mutation: RXRa K156A/R161A, NR concentration 270 nM, RXRa partner concentration 90 nM)
# Procedure, shortened: as §1
# [12] = system: PPARg:RXRa IVT, anti-PPARg (NR concentration 270 nM, RXRa partner concentration 90 nM)
# Procedure, shortened: as §1
# [13] = system: PPARg DBDmut:RXRa IVT, anti-PPARg (DBD mutation: PPARg1 K132A/R137A, NR concentration 270 nM, RXRa partner concentration 90 nM)
# Procedure, shortened: as §1
# [14] = system: PPARg DBDmut IVT, anti-PPARg (DBD mutation: PPARg1 K132A/R137A, NR concentration 270 nM)
# Procedure, shortened: as §1
# [15] = system: PPARg homodimer (NR concentration 180 nM)
# Procedure, shortened: as §1
# [16] = system: PXR:RXRa (NR concentration 270 nM, RXRa partner concentration 90 nM)
# Procedure, shortened: as §1
# [17] = system: PXR homodimer (NR concentration 270 nM)
# Procedure, shortened: as §1
# [18] = system: RARa:RXR (NR concentration 270 nM, RXRa partner concentration 90 nM)
# Procedure, shortened: as §1
# [19] = system: RARa homodimer (NR concentration 270 nM)
# Procedure, shortened: as §1
# [20] = system: RARb:RXRa (NR concentration 270 nM, RXRa partner concentration 90 nM)
# Procedure, shortened: as §1
Sequence,PBM binding z-score [1],PBM binding z-score [2],PBM binding z-score [3],PBM binding z-score [4],PBM binding z-score [5],PBM binding z-score [6],PBM binding z-score [7],PBM binding z-score [8],PBM binding z-score [9],PBM binding z-score [10],PBM binding z-score [11],PBM binding z-score [12],PBM binding z-score [13],PBM binding z-score [14],PBM binding z-score [15],PBM binding z-score [16],PBM binding z-score [17],PBM binding z-score [18],PBM binding z-score [19],PBM binding z-score [20]
CCTACGGGGCCATTCAGAGGTCATTGATCATATG,3.56,4.88,6.49,4.17,0.225,3.62,1.16,2.21,0.193,1.32,0.224,1.43,-1.02,-0.577,4.06,5.55,4.64,5.76,0.566,3.55
TCGAGTAGGTTAGTCGGGGCATTTAGCCAACATA,0.338,0.346,-0.167,0.722,-0.677,0.819,-0.0847,0.976,1.17,1.04,2.28,1.85,-0.436,-0.412,0.35,0.275,-0.067,0.501,-0.283,0.582
GCAGACAGGTGAAACGCAGGTTACTCAGGGTGGC,-0.0153,0.86,-0.533,0.216,-0.875,1.06,0.535,0.0459,-0.6,-0.266,1.13,0.617,-0.717,-0.933,-0.435,0.076,-0.507,0.833,-0.748,1.02
ACTAGCAGGCCAAGTTTGGGTCACTCCAACAAAG,0.154,0.00504,-0.19,0.664,-0.49,1.18,-0.0331,-0.0928,-0.803,-0.387,0.7,1.34,-0.265,-0.469,0.235,0.603,-0.498,1.4,-0.0686,1.74

# — the supplement of paper PMC6555819
